Source: PubChem BioAssay (NCATS)
Records with an inconclusive call do not appear. The source made the active and inactive calls. Unless noted, the call rests on the fitted dose curve; in most records, active means well fitted curve in the direction sought with a large enough effect; inconclusive means small, poorly fitted or top-dose-only effect, or another doubt; inactive means no such curve, though single readings can be large; an effect the other way counts as inactive or inconclusive.

Columns and labels:
[1] = biological target: Cytochrome P450 1A2 (Homo sapiens) (UniProt P05177); assay: p450-cyp1a2 (AID 410; calls by dose curve; further: potency means the concentration at half of the fitted maximal effect;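 on activity change, negative = inhibition: -100% = full effect of reference inhibitor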)
Sequence of Cytochrome P450 1A2 (Homo sapiens) (P05177 whole entry, looked up): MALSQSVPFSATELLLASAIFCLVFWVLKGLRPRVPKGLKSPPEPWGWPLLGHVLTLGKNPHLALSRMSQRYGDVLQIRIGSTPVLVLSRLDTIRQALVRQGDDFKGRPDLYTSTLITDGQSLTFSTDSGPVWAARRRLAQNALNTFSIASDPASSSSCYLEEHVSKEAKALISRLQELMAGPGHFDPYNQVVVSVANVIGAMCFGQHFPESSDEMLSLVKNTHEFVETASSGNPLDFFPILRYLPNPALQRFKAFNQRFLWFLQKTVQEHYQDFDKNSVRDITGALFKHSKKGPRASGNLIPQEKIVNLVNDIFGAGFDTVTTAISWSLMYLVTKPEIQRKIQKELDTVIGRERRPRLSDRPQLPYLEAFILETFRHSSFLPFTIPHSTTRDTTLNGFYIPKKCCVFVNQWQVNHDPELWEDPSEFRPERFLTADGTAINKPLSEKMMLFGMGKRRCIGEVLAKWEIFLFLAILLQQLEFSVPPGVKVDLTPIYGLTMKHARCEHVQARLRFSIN
How it was run: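 O-Demethylation of luciferin 6' methyl ether by human CYP1A2 is monitored as luciferase luminescence. Substrate sits at Km (100uM); enzyme is 20nM. Values are scaled to 57 uM furafylline as maximal inhibition.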

[2] = biological target: Glucocorticoid receptor (Homo sapiens) (UniProt P04150); assay: GR-EFC Redistribution (AID 451; calls by dose curve; further: potency means the concentration at half of the fitted maximal effect); settings: CHO-K1 GR-EFC translocation, beta-gal luminescence, 2 h
Sequence of Glucocorticoid receptor (Homo sapiens) (P04150 whole entry, looked up, the tested form may be a part): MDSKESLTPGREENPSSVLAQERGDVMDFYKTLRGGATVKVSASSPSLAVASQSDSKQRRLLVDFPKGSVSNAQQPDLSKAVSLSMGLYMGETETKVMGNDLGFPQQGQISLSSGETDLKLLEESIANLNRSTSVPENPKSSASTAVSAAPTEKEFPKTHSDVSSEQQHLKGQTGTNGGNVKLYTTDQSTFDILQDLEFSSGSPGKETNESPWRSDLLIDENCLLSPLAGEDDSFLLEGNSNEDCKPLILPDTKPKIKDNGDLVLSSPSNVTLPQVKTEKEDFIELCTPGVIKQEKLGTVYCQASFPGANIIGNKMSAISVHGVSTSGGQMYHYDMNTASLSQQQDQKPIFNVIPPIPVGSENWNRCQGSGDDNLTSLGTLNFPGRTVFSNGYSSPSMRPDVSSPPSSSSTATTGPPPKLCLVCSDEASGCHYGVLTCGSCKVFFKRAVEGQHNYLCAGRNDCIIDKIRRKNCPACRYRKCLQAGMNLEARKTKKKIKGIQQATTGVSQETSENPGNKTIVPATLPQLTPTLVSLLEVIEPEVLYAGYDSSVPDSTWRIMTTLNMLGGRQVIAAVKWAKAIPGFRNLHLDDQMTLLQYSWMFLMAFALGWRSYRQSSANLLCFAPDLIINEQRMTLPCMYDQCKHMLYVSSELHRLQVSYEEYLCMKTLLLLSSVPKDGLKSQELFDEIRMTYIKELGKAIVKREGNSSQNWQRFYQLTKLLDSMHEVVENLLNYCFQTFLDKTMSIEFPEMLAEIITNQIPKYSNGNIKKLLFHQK
How it was run: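 CHO-K1 cells expressing nuclear EA and GR-ED fragments of b-gal; compounds titrated up to 46 uM final, 2 h at 37 C. GR nuclear translocation read as complemented b-gal luminescence after 1 h RT detection.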

[3] = biological target: Mitogen-activated protein kinase 10 (Mus musculus) (UniProt Q61831); assay: JNK3 AlphaScreen Assay (AID 530; active means well fitted curve in either direction with a large enough effect, not every such curve was filed as active;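 further: kinase came from lysate of stimulated human HepG2 cells; signal reports phosphorylation of biotinylated GST-cJun 1-79 at Ser73 with 10 µM ATP; on the % scale 0 is the no-effect control and ±100 the full control effect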)
How it was run: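 Activity was read by AlphaScreen after JNK3-containing HepG2 lysate (cytokine pre-activated) phosphorylated biotinylated GST-cJun with 10 uM ATP at room temperature. Phospho-Ser73 cJun antibody with Protein-A acceptor beads provided detection.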

[4] = biological target: 3',5'-cyclic-AMP phosphodiesterase 4B (Homo sapiens) (UniProt Q07343); assay: qHTS Assay for Inhibitors of PDE-IV (AID 607; active means well fitted activation curve with a large enough effect in the main read-out, with a control signal flat, not every such curve was filed as active; further: % of control where 0% means no effect)
Sequence of 3',5'-cyclic-AMP phosphodiesterase 4B (Homo sapiens) (Q07343 whole entry, looked up): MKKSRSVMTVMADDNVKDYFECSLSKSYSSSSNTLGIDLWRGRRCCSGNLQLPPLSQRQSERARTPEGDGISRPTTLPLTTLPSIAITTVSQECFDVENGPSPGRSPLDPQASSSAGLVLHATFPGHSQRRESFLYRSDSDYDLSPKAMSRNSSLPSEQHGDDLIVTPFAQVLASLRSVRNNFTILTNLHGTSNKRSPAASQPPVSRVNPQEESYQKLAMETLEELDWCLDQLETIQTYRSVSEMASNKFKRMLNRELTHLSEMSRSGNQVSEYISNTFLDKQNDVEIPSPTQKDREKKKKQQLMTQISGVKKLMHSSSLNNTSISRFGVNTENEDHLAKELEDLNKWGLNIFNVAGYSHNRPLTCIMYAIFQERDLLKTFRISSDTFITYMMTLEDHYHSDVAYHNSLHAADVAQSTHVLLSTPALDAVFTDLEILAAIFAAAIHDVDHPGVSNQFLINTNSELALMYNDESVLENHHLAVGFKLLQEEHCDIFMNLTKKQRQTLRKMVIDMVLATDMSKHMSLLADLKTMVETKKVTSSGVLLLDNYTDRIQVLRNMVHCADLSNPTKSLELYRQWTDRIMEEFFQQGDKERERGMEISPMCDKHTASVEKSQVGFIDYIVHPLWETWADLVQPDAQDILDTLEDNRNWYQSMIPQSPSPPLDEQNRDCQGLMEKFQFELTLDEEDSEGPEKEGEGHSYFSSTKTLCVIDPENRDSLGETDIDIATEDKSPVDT
How it was run: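 Cell-based read-out of cAMP via a modified cyclic nucleotide-gated channel and membrane potential dye (535/590 nm) in HEK293 cells expressing PDE4 endogenously. Compounds tested up to 22.9 uM final; 100 uM RO 20-1724 reference.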

[5] = biological target: Cytochrome P450 2D6 (Homo sapiens) (UniProt P10635); assay: qHTS Assay for Inhibitors and Substrates of Cytochrome P450 2D6 (AID 891); further: nearly all actives have a fitted effect of over 60% in size; further: potency means the concentration at half of the fitted maximal effect;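 on activity change, negative = inhibition: luciferin methyl ether substrate demethylated by CYP2D6 with NADPH regeneration; on the % scale 0 is the no-effect control and ±100 the full control effect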
How it was run: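 Luminescent read-out of luciferin formed by 5 nM human CYP2D6 demethylating 30 uM Luciferin-ME EGE (Km level) over 60 min at room temperature after NADPH regeneration addition. Data normalized to full inhibition by 1.43 uM quinidine.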

[6] = qHTS Assay for Lipid Storage Modulators (AID 1519; calls by dose curve; on activity change, negative = inhibition: on the % scale 0 is the no-effect control and ±100 the full control effect); settings: Drosophila S3 cells, BODIPY lipid droplet/cell ratio, laser cytometry, cells loaded with oleic acid; for activity change, negative = inhibition: at 57.5 µM (top of the series)
How it was run: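 Cells seeded at 5,000 per well were treated with compounds over a concentration series and loaded with oleic acid (400 uM, as added). Lipid droplet fluorescence (488 nm excitation, 500-530 nm channel) was read by laser-scanning cytometry and normalized to 20 uM Triacsin C.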

[7] = biological target: Ubiquitin carboxyl-terminal hydrolase 1 (Homo sapiens) (UniProt O94782); assay: Inhibitors of USP1/UAF1: Pilot qHTS (AID 504865);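 further: rhodamine fluorescence freed from ubiquitin-rhodamine substrate followed over time; top concentration of the series differs between compounds; on the % scale 0 is the no-effect control and ±100 the full control effect; nearly all actives have a fitted effect of over 35% in size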
Sequence of Ubiquitin carboxyl-terminal hydrolase 1 (Homo sapiens) (O94782 whole entry, looked up): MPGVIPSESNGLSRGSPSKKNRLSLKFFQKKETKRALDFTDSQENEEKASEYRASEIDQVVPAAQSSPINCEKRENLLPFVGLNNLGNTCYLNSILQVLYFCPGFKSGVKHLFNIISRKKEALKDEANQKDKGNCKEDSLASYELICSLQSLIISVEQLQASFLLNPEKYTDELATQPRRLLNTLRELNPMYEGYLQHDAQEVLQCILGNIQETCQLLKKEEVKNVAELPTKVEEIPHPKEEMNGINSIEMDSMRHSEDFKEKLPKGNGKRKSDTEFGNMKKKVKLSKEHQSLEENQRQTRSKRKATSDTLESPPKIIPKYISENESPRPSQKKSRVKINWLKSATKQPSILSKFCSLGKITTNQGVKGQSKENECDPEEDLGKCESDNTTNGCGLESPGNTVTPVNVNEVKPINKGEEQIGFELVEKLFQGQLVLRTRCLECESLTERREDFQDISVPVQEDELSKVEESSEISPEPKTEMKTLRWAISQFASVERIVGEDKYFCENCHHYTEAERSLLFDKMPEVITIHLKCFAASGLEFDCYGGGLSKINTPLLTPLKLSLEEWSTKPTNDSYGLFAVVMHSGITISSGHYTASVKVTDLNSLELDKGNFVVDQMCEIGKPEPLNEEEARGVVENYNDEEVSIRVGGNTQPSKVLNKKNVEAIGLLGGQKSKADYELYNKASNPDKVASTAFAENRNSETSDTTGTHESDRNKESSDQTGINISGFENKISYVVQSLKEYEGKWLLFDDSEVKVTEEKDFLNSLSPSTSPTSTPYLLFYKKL
How it was run: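 Enzyme-free wells gave the negative control, while test wells held 1nM USP1/UAF1 preincubated with compound for 15 min at room temperature. Ub-Rho at 150nM final started the reaction, and fluorescence at 480/540 nm was recorded kinetically.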

[8] = biological target: DNA dC->dU-editing enzyme APOBEC-3G (Homo sapiens) (UniProt Q9HC16); assay: qHTS for inhibitors of Vif-A3G interactions: Validation (AID 588379); further: 0% is about no effect
Sequence of DNA dC->dU-editing enzyme APOBEC-3G (Homo sapiens) (Q9HC16 whole entry, looked up): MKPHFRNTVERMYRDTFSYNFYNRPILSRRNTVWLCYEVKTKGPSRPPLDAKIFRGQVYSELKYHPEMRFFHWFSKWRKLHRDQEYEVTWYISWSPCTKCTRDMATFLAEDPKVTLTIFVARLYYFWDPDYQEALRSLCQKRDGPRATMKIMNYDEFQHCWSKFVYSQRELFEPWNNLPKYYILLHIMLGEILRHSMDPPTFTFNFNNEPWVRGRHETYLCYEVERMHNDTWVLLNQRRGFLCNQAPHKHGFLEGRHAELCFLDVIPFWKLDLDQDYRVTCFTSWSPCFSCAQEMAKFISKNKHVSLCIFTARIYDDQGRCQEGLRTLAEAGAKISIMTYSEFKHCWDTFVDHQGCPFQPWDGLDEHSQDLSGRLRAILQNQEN
How it was run: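 Yellow fluorescence (Ex 488, Em 500-530) of Vif-coexpressing HeLa A3G-eYFP cells, scanned by Acumen cytometer, reports blocked A3G degradation. Cells plated at 700/well overnight at 37 deg C before compound addition, then a further overnight compound incubation at 37 deg C.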

[9] = system: Zika virus NS2B-NS3 protease; assay: Primary screen GU AMC qHTS for Zika virus inhibitors (AID 1347154);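 further: 0% = no-inhibitor control and -100% = no-enzyme control; nearly all actives have a fitted effect of over 70% in size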
How it was run: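 Unlinked Zika NS2B hydrophilic domain–NS3 protease complex at 25 nM in 10 mM Tris-HCl pH 8.0, 0.01% Tween 20, with an AMC peptide substrate. Fluorescence change (340/450 nm) over 15 min at room temperature, normalized to controls, fitted to 4-parameter Hill.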

[10] = biological target: Glucocorticoid receptor (Homo sapiens) (UniProt P04150); assay: GR-GFP Redistribution (AID 450;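 active means compounds whose dose series gives a full or clear partial fitted curve of increased nuclear translocation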; further: potency means the concentration at half of the fitted maximal effect); settings: U2OS GR-GFP nuclear translocation, laser cytometry, 2 h
[11] = biological target: Cytochrome P450 2C9 (Homo sapiens) (UniProt P11712); assay: qHTS Assay for Inhibitors and Substrates of Cytochrome P450 2C9 (AID 883); further: on the % scale 0 is the no-effect control and ±100 the full control effect; nearly all actives have a fitted effect of over 60% in size
How it was run: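 10nM CYP2C9 + 100uM Luciferin-H (=KM), 25mM KPO4; cpd 10 min 37C; NADPH regen, 60 min 37C; stop/detect with P450 Glo-Buffer 20 min; luminescence. Norm. to 57uM sulphaphenazole as full inhibition.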

[12] = biological target: Cytochrome P450 3A4 (Homo sapiens) (UniProt P08684); assay: qHTS Assay for Inhibitors and Substrates of Cytochrome P450 3A4 (AID 884); further: potency means the concentration at half of the fitted maximal effect; nearly all actives have a fitted effect of over 50% in size
Sequence of Cytochrome P450 3A4 (Homo sapiens) (P08684 whole entry, looked up): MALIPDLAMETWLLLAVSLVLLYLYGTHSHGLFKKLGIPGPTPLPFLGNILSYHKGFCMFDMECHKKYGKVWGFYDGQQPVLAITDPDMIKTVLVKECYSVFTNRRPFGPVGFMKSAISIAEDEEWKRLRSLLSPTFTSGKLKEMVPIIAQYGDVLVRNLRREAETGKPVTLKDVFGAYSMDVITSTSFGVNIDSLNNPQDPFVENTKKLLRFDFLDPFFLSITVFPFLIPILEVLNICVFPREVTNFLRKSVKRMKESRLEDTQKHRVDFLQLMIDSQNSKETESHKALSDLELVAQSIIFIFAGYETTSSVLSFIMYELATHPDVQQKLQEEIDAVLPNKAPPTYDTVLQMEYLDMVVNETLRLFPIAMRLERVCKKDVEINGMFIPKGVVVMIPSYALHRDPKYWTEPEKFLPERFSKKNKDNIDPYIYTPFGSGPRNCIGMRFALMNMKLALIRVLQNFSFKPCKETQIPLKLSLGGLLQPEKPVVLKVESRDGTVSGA
How it was run: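 Luminescent readout of luciferin produced by CYP3A4 (20 nM) dealkylation of Luciferin-PPXE, 25 uM (its KM). NADPH-driven reaction ran 60 min at RT after 10 min compound preincubation; data scaled to 57 uM ketoconazole as 100% inhibition.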

[13] = biological target: Cytochrome P450 3A4 (Homo sapiens) (UniProt P08684); assay: qHTS Assay for Activators of Cytochrome P450 3A4 (AID 885); further: nearly all actives have a fitted effect of over 65% in size
How it was run: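 Luminescent readout of luciferin formed from 25 uM Luciferin-PPXE (KM level) by 20 nM CYP3A4 in 200 mM KPO4, with 60 min NADPH-driven reaction at room temperature after 10 min compound exposure. Ketoconazole (57 uM) defined 100% inhibition.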

[14] = biological target: Cytochrome P450 2C19 (Homo sapiens) (UniProt P33261); assay: qHTS Assay for Inhibitors and Substrates of Cytochrome P450 2C19 (AID 899); further: on the % scale 0 is the no-effect control and ±100 the full control effect; nearly all actives have a fitted effect of over 60% in size
How it was run: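 Luminescent read-out of luciferin formed from Luciferin-H EGE (10uM, equal to KM). Enzyme 5nM in 50mM KPO4; compound added, 10 min at 37C, then NADPH regenerating system for 60 min at 37C. Full inhibition defined by 57uM ketoconazole.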

[15] = biological target: Rap guanine nucleotide exchange factor 3 (Homo sapiens) (UniProt O95398); assay: Confirmatory qHTS for antagonist of cAMP-regulated guanine nucleotide exchange factor 3 (EPAC1) (AID 1645880);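 further: plate controls were DMSO only for no effect and full effect of the ATA control for full effect; nearly all actives have a fitted effect of over 55% in size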
How it was run: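 Released BODIPY-GDP fluoresces less than Rap1-bound BODIPY-GDP; the signal is followed at 480/540 nm at 5-min intervals over 30 min, after 5 min at room temperature. Reactions contain 100 nM EPAC1, 250 nM RAP1B-BODIPY-GDP and 50 uM GDP; results are normalized to ATA and DMSO.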

[16] = biological target: Rap guanine nucleotide exchange factor 3 (Homo sapiens) (UniProt O95398); assay: Confirmatory qHTS for agonist of cAMP-regulated guanine nucleotide exchange factor 3 (EPAC1) (AID 1645881);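 further: EPAC1 catalysed release of BODIPY-GDP from Rap1B seen as fluorescence loss; 100% = effect of cAMP agonist control; nearly all actives have a fitted effect of over 75% in size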
[17] = biological target: Rap guanine nucleotide exchange factor 4 (Homo sapiens) (UniProt Q8WZA2); assay: Confirmatory qHTS for agonist of cAMP-regulated guanine nucleotide exchange factor 4 (EPAC2) (AID 1645884);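 further: nucleotide exchange releases bodipy-GDP from Rap1 and this lowers its fluorescence; on the % scale 0 is the no-effect control and ±100 the full control effect; nearly all actives have a fitted effect of over 65% in size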
Sequence of Rap guanine nucleotide exchange factor 4 (Homo sapiens) (Q8WZA2 whole entry, looked up): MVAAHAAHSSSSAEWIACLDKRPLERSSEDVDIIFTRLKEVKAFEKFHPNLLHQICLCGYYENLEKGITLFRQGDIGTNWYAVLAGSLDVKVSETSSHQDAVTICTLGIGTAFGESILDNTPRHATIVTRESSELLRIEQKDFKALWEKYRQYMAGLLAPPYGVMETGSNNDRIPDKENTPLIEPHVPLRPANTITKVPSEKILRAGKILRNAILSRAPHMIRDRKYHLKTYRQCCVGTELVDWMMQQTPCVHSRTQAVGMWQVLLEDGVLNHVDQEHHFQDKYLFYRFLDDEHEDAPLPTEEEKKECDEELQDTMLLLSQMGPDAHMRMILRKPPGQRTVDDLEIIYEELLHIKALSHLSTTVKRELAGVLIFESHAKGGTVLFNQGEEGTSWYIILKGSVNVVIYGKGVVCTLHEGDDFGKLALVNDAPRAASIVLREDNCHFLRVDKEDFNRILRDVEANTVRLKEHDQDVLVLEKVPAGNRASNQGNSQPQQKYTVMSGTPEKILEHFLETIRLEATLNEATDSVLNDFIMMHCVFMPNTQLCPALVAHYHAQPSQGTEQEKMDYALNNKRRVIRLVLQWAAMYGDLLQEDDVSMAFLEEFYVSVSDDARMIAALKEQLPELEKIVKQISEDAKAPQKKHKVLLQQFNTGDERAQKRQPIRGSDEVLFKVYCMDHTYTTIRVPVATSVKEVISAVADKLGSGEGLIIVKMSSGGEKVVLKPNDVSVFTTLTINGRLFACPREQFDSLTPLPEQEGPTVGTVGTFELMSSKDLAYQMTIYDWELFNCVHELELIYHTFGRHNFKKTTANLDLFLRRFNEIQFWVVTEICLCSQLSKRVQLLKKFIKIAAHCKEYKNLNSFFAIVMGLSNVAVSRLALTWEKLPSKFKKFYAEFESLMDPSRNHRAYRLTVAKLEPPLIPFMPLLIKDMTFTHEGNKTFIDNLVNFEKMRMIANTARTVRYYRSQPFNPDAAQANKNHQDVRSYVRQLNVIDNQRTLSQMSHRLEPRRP

[18] = biological target: Rap guanine nucleotide exchange factor 4 (Homo sapiens) (UniProt Q8WZA2); assay: Confirmatory qHTS for antagonist of cAMP-regulated guanine nucleotide exchange factor 4 (EPAC2) (AID 1645885); further: potency means the concentration at half of the fitted maximal effect; nearly all actives have a fitted effect of over 25% in size
[19] = NCATS anti-infectives library activity on HEK293 viability as a counter-qHTS vs the C. elegans viability qHTS (AID 1745854);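 further: HEK293 cells exposed to compounds for 24 hr before the viability read; on the % scale 0 is the no-effect control and ±100 the full control effect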
How it was run: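 Counter-screen for cytotoxicity: HEK293, 24 hr, 37C, compounds up to 41.7 uM final (a dilution series, 1:5). Readout CellTiter-Glo luminescence, 10 min RT. Digitonin control, 83.3 uM final.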

[20] = measured here: cell count channel max response
[21] = measured here: lipid channel max response

CCOC(=O)[C@H](N)/C=C(\C)CP(=O)(O)O
active: Potency [5] 2 µM
-0.232%: max response [6, 21]
1.46%: max response [6, 20]
inactive: Potency [1] | Potency [2] > 46 µM | Potency [3] | Potency [4] | activity change, negative = inhibition [6] -3.23% | Potency [7] | Potency [8] | Potency [9]

Cc1ccc(C(=O)Cn2c3c(sc2=N)CCCC3)cc1
inactive: Potency [10] > 46 µM | Potency [2] > 46 µM | Potency [3] | Potency [4] | Potency [11] | Potency [13] | Potency [5] | Potency [14] | Potency [8] | Potency [9]
active: Potency [1] 1 µM | Potency [12] 6.31 µM

CN1[C@H](CC(=O)c2ccccc2)CCC[C@H]1C[C@H](O)c1ccccc1
inactive: activity change, negative = inhibition [6] 4.17% | Potency [7] | Potency [8] | Potency [9]
24.7%: max response [6, 20]
active: Potency [1] 15.8 µM
29.8%: max response [6, 21]

CC[C@]1(c2ncc[nH]2)Cc2ccccc2O1
inactive: Potency [1] | Potency [10] > 46 µM | Potency [2] > 46 µM | Potency [3] | Potency [4] | Potency [7] | Potency [8] | Potency [9] | Potency [15] | outcome [16] | outcome [17]
active: Potency [18] 44.1 µM

O=C(/C=C/c1ccccc1)NC(NC(=S)Nc1cccc2cccnc12)C(Cl)(Cl)Cl (centres undefined)
inactive: Potency [9] | outcome [19]
